Laboratory results reported in PubChem BioAssay AID743314 (Broad Institute, 2014).
Entries with a potency or affinity are not part of this list. Results filed as inconclusive are left out. Active and inactive are the calls of the source.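 The calls were made as follows: active = fitted half-maximal concentration no higher than twice the top tested dose, in every repeat run; inconclusive = repeat runs disagree, poor fit, or flat partial inhibition; inactive = the rest.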

Target: Endoplasmic reticulum aminopeptidase 1 (Homo sapiens) (UniProt Q9NZ08)
Test: ERAP1 aminopeptidase inhibitors, dose response, biochemical, cherry-pick, set 2, plate reader (AID 743314)

Endoplasmic reticulum aminopeptidase 1 (Homo sapiens), sequence (Q9NZ08 whole entry, looked up): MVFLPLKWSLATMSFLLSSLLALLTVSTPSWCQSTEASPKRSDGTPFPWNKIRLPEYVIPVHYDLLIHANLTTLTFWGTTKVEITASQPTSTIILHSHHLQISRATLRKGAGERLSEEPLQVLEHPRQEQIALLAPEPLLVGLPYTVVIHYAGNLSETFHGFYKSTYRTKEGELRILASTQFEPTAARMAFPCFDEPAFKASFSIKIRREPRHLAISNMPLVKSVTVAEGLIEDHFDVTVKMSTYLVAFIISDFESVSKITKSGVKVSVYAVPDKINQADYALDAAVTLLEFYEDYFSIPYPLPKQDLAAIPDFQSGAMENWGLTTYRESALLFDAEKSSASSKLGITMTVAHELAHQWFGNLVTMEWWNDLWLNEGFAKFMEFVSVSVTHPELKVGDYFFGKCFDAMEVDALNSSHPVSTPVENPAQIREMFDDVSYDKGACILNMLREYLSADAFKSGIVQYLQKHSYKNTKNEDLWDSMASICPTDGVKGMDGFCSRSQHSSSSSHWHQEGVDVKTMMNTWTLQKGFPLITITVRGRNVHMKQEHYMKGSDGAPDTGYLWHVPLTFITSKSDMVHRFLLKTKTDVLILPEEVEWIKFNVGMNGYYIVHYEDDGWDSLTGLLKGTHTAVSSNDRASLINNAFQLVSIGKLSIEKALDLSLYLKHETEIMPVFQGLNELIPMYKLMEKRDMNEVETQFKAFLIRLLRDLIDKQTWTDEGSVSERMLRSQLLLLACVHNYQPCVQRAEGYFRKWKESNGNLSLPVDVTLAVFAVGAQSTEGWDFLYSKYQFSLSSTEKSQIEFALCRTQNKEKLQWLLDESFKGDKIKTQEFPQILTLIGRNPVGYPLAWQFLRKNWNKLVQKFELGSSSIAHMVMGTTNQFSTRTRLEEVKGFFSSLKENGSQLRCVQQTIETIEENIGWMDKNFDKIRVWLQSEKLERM

SMILES | outcome
CCN(CC)CCCN=C1N[C@@H](c2ccccc2)C(C(=O)OC)=C(C)N1CC | inactive
Cc1noc(C)c1NC(=O)N(C)C[C@@H]1Oc2c(NC(=O)Nc3ccc(F)cc3)cccc2C(=O)N([C@@H](C)CO)C[C@H]1C | inactive
COc1ccc2c3c([nH]c2c1)[C@H](CO)N(S(=O)(=O)c1cn(C)cn1)CC31CCN(CC2CCCCC2)CC1 | inactive
COCCN(CC(=O)Nc1cccc(C)c1C)C(=O)CN1C(=O)NC2(CCCCC2)C1=O | inactive
CC(Sc1nnc(-c2cccnc2)n1C)C(=O)N1CCOCC1 (centres undefined) | inactive
O=C(CSc1n[nH]c(-c2cccs2)n1)NC1CCS(=O)(=O)C1 (centres undefined) | inactive
O=C(COC(=O)c1ccc(CO)cc1)Nc1ccc2ccccc2c1 | inactive
Cc1noc(C)c1NC(=O)N(C)C[C@@H]1Oc2c(NC(=O)Nc3ccccc3)cccc2C(=O)N([C@H](C)CO)C[C@@H]1C | inactive
COc1ccc2c3c([nH]c2c1)[C@@H](CO)N(C(C)=O)CC31CN(S(=O)(=O)c2cccs2)C1 | inactive
C[C@H]1CCCCO[C@@H](CN(C)S(=O)(=O)c2cn(C)cn2)[C@@H](C)CN([C@@H](C)CO)C(=O)c2cc(NC(=O)Nc3ccccc3)ccc2O1 | inactive
CCc1cccc(C)c1NC(=O)c1cc(=O)[nH]c2ccc(S(=O)(=O)N3CCOCC3)cc12 | inactive
CCc1ccccc1NC(=O)CCC(=O)N1CCN(C(C)=O)CC1 | inactive
Cc1ccc(S(=O)(=O)Nc2ccc3c(c2)CC(=O)N([C@H](C)CO)C[C@H](C)[C@H](CN(C)Cc2ccccc2)O3)cc1 | inactive
Cc1ccc(SC(C)C(=O)NCc2ccncc2)cc1 (centres undefined) | inactive
COc1ccc(NC(=O)Nc2ccc3c(c2)C(=O)N([C@@H](C)CO)C[C@@H](C)[C@H](CN(C)Cc2ccc(C(=O)O)cc2)OCCCC[C@H](C)O3)cc1 | inactive
COC(=O)[C@H]1[C@H](CO)[C@H]2Cn3c(ccc(C4=CCCC4)c3=O)[C@H]2N1C(=O)C1CC1 | inactive
COc1ccc(NC(=O)Nc2cccc3c2O[C@H](CN(C)Cc2ccc(C(=O)O)cc2)[C@H](C)CN([C@@H](C)CO)C3=O)cc1 | inactive
N=c1c(S(=O)(=O)c2ccccc2)cc2c(=O)n3ccccc3nc2n1CCCN1CCOCC1 | inactive
CCN(CC)CCNC(=O)c1ccc(NC(=O)c2ccc(-n3cncn3)c([N+](=O)[O-])c2)cc1 | inactive
CC(=O)NC(CC(=O)NCCOc1ccccc1F)c1ccccc1 (centres undefined) | inactive

SMILES | outcome
Cc1noc(C)c1NC(=O)N(C)C[C@H]1Oc2c(NC(=O)Nc3ccc(F)cc3)cccc2C(=O)N([C@H](C)CO)C[C@H]1C | inactive
C[C@@H]1CN([C@H](C)CO)C(=O)c2cccc(NS(=O)(=O)c3ccc(Cl)cc3)c2O[C@@H]1CN(C)C(=O)Nc1ccccc1 | inactive
O=C(c1ccccc1)N1CC(=O)N2[C@H](CO)[C@@H](c3ccc(-c4ccccc4)cc3)[C@H]2C1 | inactive
O=C(O)c1ccccc1NS(=O)(=O)c1cccc(NS(=O)(=O)c2cc(Br)ccc2Br)c1 | inactive
O=C(c1ccc(F)cc1)N1CC2(C1)[C@@H](c1ccccc1)[C@@H](CO)N2Cc1ccccn1 | inactive
O=C(c1ccc(F)cc1)N1CC2(C1)[C@H](c1ccccc1)[C@@H](CO)N2Cc1ccccn1 | inactive
CCCN1[C@@H]2c3ccc(-c4cccnc4)c(=O)n3C[C@H]1[C@H](CO)[C@H]2C(=O)NCCc1cn(C)cn1 | inactive
Cc1cccc(C)c1NC(=O)CSc1nnc(NC(=O)c2ccccc2C(=O)O)s1 | inactive
CCn1c(SCC(=O)NC2CCCCC2)nc2ccccc2c1=O | inactive
CN(c1ccccc1)S(=O)(=O)c1cc(C(=O)OCC(=O)N2CCN(C(=O)c3ccco3)CC2)ccc1Cl | inactive
COc1ccccc1CN1[C@H](CO)[C@@H](c2ccccc2)C12CN(C(=O)c1ccccn1)C2 | inactive
C[C@@H]1CN([C@@H](C)CO)C(=O)c2cc(-c3ccc(F)cc3)cnc2O[C@@H]1CN(C)CC1CCCCC1 | inactive
CC(C)C(NC(=O)CCNC(=O)c1ccc([N+](=O)[O-])cc1)c1nc2ccccc2[nH]1 (centres undefined) | inactive
CCCCCCc1c(C)c2ccc(OCC(=O)N[C@@H](Cc3ccccc3)C(=O)O)cc2oc1=O | inactive
C[C@@H]1CCCCO[C@H](CN(C)C)[C@@H](C)CN([C@@H](C)CO)C(=O)c2cc(NS(=O)(=O)c3ccc(Cl)cc3)ccc2O1 | inactive
COc1ccc(CN(C)C[C@H]2OCCCC[C@H](C)Oc3ccc(NS(=O)(=O)c4cccs4)cc3C(=O)N([C@H](C)CO)C[C@H]2C)cc1 | inactive
C[C@H](CO)N1C[C@H](C)[C@@H](CN(C)C(=O)Nc2ccccc2)Oc2ccc(NC(=O)c3ccncc3)cc2C1=O | inactive
O=c1cc(CN2CCOCC2)c2cc(Cl)c(O)cc2o1 | inactive
COc1ccc(NC(=O)Nc2ccc3c(c2)C(=O)N([C@@H](C)CO)C[C@H](C)[C@H](CN(C)Cc2ccc(C(=O)O)cc2)OCCCC[C@H](C)O3)cc1 | inactive
